An excerpt weighted towards active compounds, which were near 10% of everything screened.
3T3 cytotox – Cytotoxic Profiling in NIH 3T3 Cell Line of Diverse Libraries Using Quantitative High-Throughput Screening. AID 1345082, 2018. Potency, µM (doses to about 96.7 µM), hits mostly inhibitors. 4.3% of 94,000 active. NIH 3T3 viability, CellTiter-Glo ATP luminescence, 48-72 h; further: nearly all actives have a fitted effect of over 55% in size
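Cytotoxicity was measured by CellTiter-Glo ATP luminescence after 48 or 72 h compound exposure at 37 °C. Mouse NIH 3T3 fibroblasts were seeded at 400 cells/well and dosed by 23 nL pin transfer.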
FLuc inh – Firefly luciferase inhibition profiling of diverse chemical library using quantitative high-throughput screening; Luciferin 4-monooxygenase (Photinus pyralis), P08659; purified P. pyralis luciferase, luminescence, biochemical; Potency, µM (highest dose often 115 µM), most hits filed as inhibitors; 2.5% of 76,000 active; further: nearly all actives have a fitted effect of over 65% in size
Target sequence (P08659 whole entry, looked up): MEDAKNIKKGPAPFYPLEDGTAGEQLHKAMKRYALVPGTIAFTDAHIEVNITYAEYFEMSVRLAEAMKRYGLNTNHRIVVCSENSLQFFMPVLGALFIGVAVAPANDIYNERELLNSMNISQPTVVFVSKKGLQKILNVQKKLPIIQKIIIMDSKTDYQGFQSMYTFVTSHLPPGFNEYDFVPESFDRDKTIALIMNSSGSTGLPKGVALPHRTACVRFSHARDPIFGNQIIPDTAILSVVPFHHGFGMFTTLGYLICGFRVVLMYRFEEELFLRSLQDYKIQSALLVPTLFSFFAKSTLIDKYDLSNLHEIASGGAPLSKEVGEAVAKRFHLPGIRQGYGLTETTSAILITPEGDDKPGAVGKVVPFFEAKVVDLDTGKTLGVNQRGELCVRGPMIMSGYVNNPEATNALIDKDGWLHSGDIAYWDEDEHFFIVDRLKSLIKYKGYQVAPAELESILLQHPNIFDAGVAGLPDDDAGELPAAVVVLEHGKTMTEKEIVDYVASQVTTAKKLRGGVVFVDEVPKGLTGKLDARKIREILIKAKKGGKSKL
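Luminescence read by CCD imager after adding enzyme (10nM final) to wells holding compound, titrated in qHTS. Substrates 10uM each D-luciferin and ATP; buffer 50mM Tris acetate pH 7.5, 10mM Mg acetate, Tween-20, BSA.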
GPT2 inhibitor – Primary qHTS assay for inhibitors of Glutamate pyruvate transaminase 2 (GPT2). Recombinant GPT2, coupled pyruvate oxidase/HRP Amplex Red fluorescence. Potency, µM (titrated, usually from 57.7 µM), most hits filed as inhibitors. 0.25% of 100,000 active; further: nearly all actives have a fitted effect of over 60% in size
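Fluorescence of coupled pyruvate oxidase/HRP/Amplex Red system (50uM Amplex, 30 min, dark) reports pyruvate formed by GPT2. Enzyme reaction: 10ng/uL GPT2, 2mM L-alanine, 250uM a-KG, 30 min room temperature, pH 7.5; 50uM AOA control.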
NPR1 antag – Natriuretic polypeptide receptor (hNpr1) antagonism - Primary qHTS. HEK293 hNpr1 GloSensor cGMP, ANP-stimulated luminescence. Atrial natriuretic peptide receptor 1 (Homo sapiens), P16066. Potency, µM (doses to about 46.3 µM), actives largely listed as inhibitors. 1.6% of 76,000 active; calls by dose curve; further: nearly all actives have a fitted effect of over 60% in size
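HEK293 cells stably expressing human Npr1 and cGMP GloSensor pGS-40F, loaded 2 h with 2% GloSensor reagent, given compound 30 min at room temperature. Luminescence read before and 20 min after 0.1 nM hNppA.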
HEK cytotox – Cytotoxic Profiling in HEK 293 Cell Line of Diverse Libraries Using Quantitative High-Throughput Screening; HEK 293 viability, ATP luminescence (CellTiter-Glo), 48-72 h; Potency, µM (series often up to 115 µM), usual class: inhibitors; 6.6% of 94,000 active; further: nearly all actives have a fitted effect of over 60% in size
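HEK 293 cells seeded at 250 cells/well were exposed to compound for 48 or 72 hr at 37 degree Celsius. Viability taken as ATP content by CellTiter-Glo luminescence.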
Numbers stand for hits; n = inactive; u = inconclusive; x = no result given; [ ] = remark or other dose. Unless noted, the call rests on the fitted dose curve; in most records, active means well fitted curve in the direction sought with a large enough effect; inconclusive means small, poorly fitted or top-dose-only effect, or another doubt; inactive means no such curve, though single readings can be large; an effect the other way counts as inactive or inconclusive.

SMILES	3T3 cytotox	FLuc inh	GPT2 inhibitor	NPR1 antag	HEK cytotox
O=C(NCc1cccs1)c1ccc2nnc(-c3ccc(Cl)cc3)n2c1	u	x	n	x	u
Cc1ccc(C(=O)N2CCN(Cc3ccc(=O)n(C)c3)CC2)cc1F	n	n	n	n	n
O=C(NCC(F)F)C1CCCCN1Cc1ccc(-c2ccsc2)cc1 (configuration not stated)	u	x	n	x	40µM
O=C(O)Cn1ccc2cc(OCc3cccc(-c4ccc(F)c(Cl)c4)c3)cnc21	n	n	n	n	u
CCn1nc(-c2ccc3c(c2)OCO3)nc1N(C)C	n	u	n	n	n
COc1ccccc1-c1cnc(Nc2cccnc2OC)c2c1CCO2	u	u	n	n	28.2µM
O=C(Nc1ccc(Cl)cc1)N1CCN(c2nccc(Nc3ccccc3F)n2)CC1	u	x	n	x	28.2µM
Cc1cccc(NC(=O)C23CCC=C2N(C2CCCC2)C(=O)CC3)c1 (configuration not stated)	n	x	n	x	u
O=C(NCC1CCCCCC1)C1CCCN(Cc2cccc(-c3ccc(F)cc3F)c2)C1 (configuration not stated)	u	x	n	x	u
CCc1cccc2c(C(CC(=O)NCC(C)C)c3ccc(OC)c(OC)c3)c[nH]c12 (configuration not stated)	n	n	n	n	n
CN(C)c1cc(=O)c2ccnc(-c3ccccc3Oc3ccccc3)c2o1	u	n	n	n	u
O=c1ncn(CC2CC2)c2ccc(-c3ccc4c(c3)OCO4)nc12	u	45µM	n	n	n
Cc1ccc(C2Cn3nnc(C(=O)N4CCC(C(=O)Nc5cc(F)cc(F)c5)CC4)c3CO2)cc1 (configuration not stated)	n	28µM	n	n	n
O=c1cc(-c2cccnc2)oc2c(-c3ccccc3Oc3ccccc3)nccc12	u	n	n	n	100µM
O=C(NC1CCN(c2cc(-c3ccc(F)cc3)[nH]n2)CC1)c1ccc2[nH]ccc2c1	25µM	n	n	n	u
COc1ccc(CCNC(=O)C2CCCN(Cc3cccc(-c4ccc(F)cc4F)c3)C2)cc1 (configuration not stated)	u	x	n	x	10µM
O=C(NC1CCN(c2ccc3nnc(-c4ccccc4)n3n2)C1)c1cccc(C(F)(F)F)c1 (configuration not stated)	u	x	x	x	n
CC(=O)Nc1ccc(CN(Cc2ccc(NC(C)=O)cc2)C[C@H]2C[C@@H]3CCN2C[C@@H]3c2cc(-c3ccco3)nc(C)n2)cc1	n	n	n	n	n
CSc1ccc(CNC(=O)c2noc(-c3ccc(F)cc3)n2)cc1	u	28µM	u	n	n
CCOc1ccc(C(=O)NC2CCCN(c3cc(-c4ccc(F)cc4)[nH]n3)C2)cc1OCC (configuration not stated)	32µM	n	n	n	28µM
CC(C)OC(C)C(=O)N1CCc2onc(-c3ccc(C(F)(F)F)cc3)c2C1 (configuration not stated)	u	n	n[11.5 µM]	n	28µM
COc1ccc(C(=O)NC2CCN(c3ccc4nnc(C5CC5)n4n3)C2)cc1 (configuration not stated)	n	x	x	x	n
O=C(NC1CCCCCC1)c1nc2sccn2c1-c1cccnc1	u	x	n	x	u
O=C1CCN(C(=O)C2CCC2)c2ccc(F)cc2CN1Cc1ccccc1	n	x	x	x	u
COc1ccc(-c2c(C(=O)N3CCN(C)CC3)nc3sccn23)cc1	n	x	n	x	n
COCC1CN(C)CC12CCN(Cc1ccc(OC)c(OC)c1Cl)CC2 (configuration not stated)	u	n	n	n	u
COc1ccc(CC(=O)N2CCC(Oc3ccc(C(=O)N(C)C)cn3)CC2)cc1Cl	n	n	n	n	u
CN1Cc2c(cc(N3CCOCC3)nc2-c2cccc(N[S+](C)(=O)[O-])c2)C1=O	14µM	n	n	n	u
F[C@@H]1CN(C2CCC2)C[C@@H]1OCc1nc2ccccc2o1	n	79µM	n	n	n
